Measured values published in the OligoGym collection.

What follows are sequences tested against DNTTIP1 (assay: pooled miR-30 sensor sort-seq; sequence = guide strand). Settings: shRNA.
Also: reference of the scale not given here.

Row | Sequence | sensor-assay potency score (higher = more potent)
1 | TTTGGTTTCCATACCATGCCGG | -0.318
2 | TGAGTCACTACAAACTCGCTCA | -0.249
3 | TGAAACTTGTTGTCATCTGTGA | 0.435
4 | TTCCTCTAGCTTCAGATCCAGG | -1.66
5 | TACTTGTTGAAGACAGTCTGGA | 0.302
6 | TTGATGTAGATTCTTCCTCTGG | -0.475
7 | TATACTTTCTCATCTTCTCCAC | 0.0054
8 | TTTATCATTATGTTCCAAGGGT | 0.164
9 | TTGGTTTCCATACCATGCCGGC | -0.684
10 | TTTCAATTCCTCTAGCTTCAGA | -0.665
11 | TAGAACCACATGCTAGTCTGGG | -0.495

The sequences below were run against DOCK11 in the same assay as above. Settings: shRNA.

Row | Sequence | sensor-assay potency score (higher = more potent)
12 | TTCTCTTCCAACAAGTATGTGG | -0.568
13 | TTCACTATAATGGACATCCATC | -1.02
14 | TGATCTTAGATAACTATCCAAG | -1.04
15 | TTGATCTTCTTTAATTAGCCGC | -0.638
16 | TTTTGTATGCATAACTTCCAGA | -0.169
17 | TTTCTTGAACTAAACTGTCGGT | 0.142
18 | TTCTTGAACTAAACTGTCGGTG | -0.436
19 | TTCAATATTGCTATCATCGTAG | 0.383
20 | TTGAACTAAACTGTCGGTGTTG | -0.114
21 | TAAACTGTCGGTGTTGATCTGA | 0.463
22 | TTGCTTTATGCAACCAGCCTTG | -0.849
23 | TTTAGCTGTCCTGTGCACCTTC | 0.773

The sequences below were run against DOCK1 in the same assay as above. Settings: shRNA.

Row | Sequence | sensor-assay potency score (higher = more potent)
24 | TATCTTGTGTTGACCAAGGTTG | -0.193
25 | TATTATATCTGTTACATCCATC | -0.566
26 | TTACAATCTGCTCTGACACTGG | 0.172
27 | AACACTTTTGTCAACTTCGTGT | 0.131
28 | TTCGTAACGTGTAACCTCGGTA | -0.19
29 | TCATCGTACACAGACACCGTGA | -0.406
30 | TATCATTTCGAACATCACCAGG | -1.26
31 | TTCTTTGTTCTCGTCGTGCATG | -1.13
32 | TTAACAGTCTCAAACCAGCGTG | -0.984
33 | TTGGAGACACACCTCAACCAAC | -1.22
34 | TTGTACTGTTCGTCTCCTCTGC | 0.121
35 | TAACACTTTGTACTGTTCGTCT | -0.198
36 | TTGTCTGTTAATATCTATGTTC | -0.583
37 | TAACAGTCTCAAACCAGCGTGG | -0.364
38 | TTAGAGTCCTGTGATGACCTGT | 0.59
39 | TACATCATCACTACACAGCTTC | 0.384
